Screening results as filed in PubChem.
PL biosyn Enam: phospholipid synthesis inhibitors, CHO cells, primary screen, ZR-82 cells, Enamine library, screen 3; ZR-82 CHO cells, pyrene fatty acid UV survival, CellTiter Blue; peroxisome-deficient CHO-K1 mutant line; plus DGAT-1, DGAT-2 and ACAT inhibitors; calls only at 10 µM; AID 1347385, 2020; hit rate 0.4% among 20,000;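 active means cell survival signal 2 SD away from solvent-only control wells, confirmed on one or two retests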;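 further: 3 h compound exposure then viability read about one day after UV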
Starred values were filed as active, the others as inactive; i = inactive; + = active, no number. This excerpt belongs to a sample that is enriched for hits.

SMILES	PL biosyn Enam
Cc1ccc(NP(=O)(/C=C2\N(C)c3ccccc3C2(C)C)c2ccccc2)cc1C (stereo not drawn)	i
NCCCSc1ccc(F)cc1	i
C/C(=N\NS(=O)(=O)c1ccc(C)cc1)c1ccc2c(c1)OCCO2	i
CCN1C(=Cc2cc(C)[n+](N3CCN(C)CC3)c(C)c2)Sc2ccccc21	i
O=S(=O)(CCS(=O)(=O)c1ccccc1)OCC(F)(F)F	i
Oc1c(/C=N/N(c2ccccc2)c2ccccc2)sc2ccccc12	i
O=c1c2cc([N+](=O)[O-])ccc2oc2ccc([N+](=O)[O-])cc12	i
C=CCN=c1scc(-c2ccc(OC(F)F)cc2)n1/N=C(\C)c1ccc2c(c1)OCCO2	i
Nc1nc(-c2ccccc2)c(N=Nc2ccc3c(c2)OCCO3)s1	+
Cc1cc(C)c2nc(N3CCN(S(=O)(=O)c4ccc5c(c4)OCCO5)CC3)cc(C)c2c1	i
Fc1ccc(NN=C2c3ccccc3-c3ccccc32)cc1	+
Oc1c(Br)cc(/C=C/c2nc3ccccc3s2)cc1Br	i
CC(C)CCNC(=O)NC(=O)CSc1nc(N)cc(=O)[nH]1	i
FC(F)Oc1ccc(NC(=S)NC2CCCCCCC2)cc1	+
Cc1cc2nc(/C=C/c3cc4c(cc3[N+](=O)[O-])OCO4)sc2cc1C	i
C/C(=N\Nc1ncnc2sc(C)c(C)c12)c1ccc(Cl)s1	+
O=C(/C(=C/c1cccs1)c1cccs1)N1CCCCCC1	i
O=c1[nH]ncc(Nc2ccc(F)cc2)c1Cl	i
CCN(CC)c1ccc(N=Nc2c(Br)cc([N+](=O)[O-])cc2Br)cc1	i
S=C(NNc1ccnc2cc(Cl)ccc12)Nc1ccc(Cl)cc1Cl	+
O=c1nc2n(c3ncccc13)CCS2	i
CC1(C)CC2=NN(c3ccccc3)P(=O)(Nc3ccccc3)C2=C(N2CCCC2)C1 (stereo not drawn)	i
CC1(C)C2CC=C(/C=N/NC(N)=S)C1C2 (stereo not drawn)	i
O=C(O)C1CNc2ccccc2O1 (stereo not drawn)	i
C(=N\N1CCN(C(c2ccccc2)c2ccccc2)CC1)/c1c(-c2ccccc2)nc2ccccn12	i
SMILES	PL biosyn Enam
NC(=S)N=Nc1c2[nH]c3ccccc3nc-2c2ccccc12	i
CC(C)(C)c1cc(C=Nc2cc(C(C)(C)C)cc(C(C)(C)C)c2O)c(O)c(C(C)(C)C)c1	i
CC1(C)C2CC=C(/C=N/NC(=S)Nc3cccnc3)C1C2 (stereo not drawn)	i
O=c1cc(CSc2nnc(-c3cccnc3)o2)nc2sccn12	i
O=C1Nc2ccccc2/C1=N\N=C\C1=C(N2CCOCC2)C(=C\c2ccccc2)/CC1	+
Cc1nc(N)sc1N=Nc1cc(C(F)(F)F)ccc1Cl	+
S=C(NN=C1C2CC3CC(C2)CC1C3)Nc1ccc(Cl)c(Cl)c1	i
CCN(CC)S(=O)(=O)c1ccc(N=Nc2sc(N)nc2C)cc1	i
CN(C)c1ccc(C2Nc3cc(C(C)(C)C)cc(C(C)(C)C)c3O2)cc1 (stereo not drawn)	i
Cc1cccc(N=Nc2c(C)nn(-c3ccccc3)c2N)c1C	i
CN(C)C(=S)N=P(c1ccccc1)(c1ccccc1)c1cccn1C	i
O=C(Nc1nc(-c2cccs2)cs1)C1CC(=O)N(C2CCCC2)C1 (stereo not drawn)	i
O=C1NC2(Oc3ccc(Br)cc3C3CC(c4ccccc4)=NN32)/C(=C/c2ccccc2)S1 (stereo not drawn)	+
Fc1cccc(F)c1/C=N/n1c(-c2cc3ccccc3o2)csc1=NCCc1ccccc1	+
CN(C)c1ccc(N=Nc2ccc(SC(F)(F)F)cc2[N+](=O)[O-])cc1	i
Cc1ccc(C(=O)C(C)Sc2nnc(-c3ccc4c(c3)OCO4)o2)cc1C (stereo not drawn)	i
CN=c1scc(-c2cc3ccccc3o2)n1/N=C/c1cccc(C(F)(F)F)c1	i
O=C(COc1ccc2c3c(c(=O)oc2c1)CCC3)NC1CCCC1	i
Fc1ccc(NC(=S)NC2CCC(NC(=S)Nc3ccc(F)cc3)CC2)cc1 (stereo not drawn)	i
